From PubChem BioAssay
JMJD2A Tudor – qHTS Assay for Inhibitors of JMJD2A-Tudor Domain. Potency, µM (top dose mostly 114 µM), inactives show at the highest dose activity change, negative = inhibition, usual class: inhibitors. AlphaScreen JMJD2A-Tudor / H3K4me3 peptide binding. 390,000 tested, 4.4% active. Lysine-specific demethylase 4A (Homo sapiens), O75164; note: potency is the fitted concentration of half-maximal effect; % is set by controls: 0 for no effect and ±100 for the full control effect; nearly all actives have a fitted effect of over 50% in size
CtBP-E1A blk – qHTS Assay for Inhibitors of the CtBP/E1A Interaction; AlphaScreen GST-E1A/His-CtBP binding, 1536-well; stronger effect = lower value; activity change, % (concentration not given with the values); 340,000 tested, 0.49% active; AID 651724, 2012; in the data active = activity change below about -65%; inconclusive = mostly about -30% to -63%; note: % is set by controls: 0 for no effect and ±100 for the full control effect
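Steps: dispense buffer (Tris pH 8.0, NaCl 300 mM, TCEP 1 mM, BSA, Tween 20); add 5X protein mix (GST-E1A, His-CtBP, 125 nM each); pin 23 nL compound; 2 h at 37 °C, dark; add 5X beads (50 ug/mL); 1 h; read.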
G9a block – qHTS Assay for Inhibitors of Histone Lysine Methyltransferase G9a; Histone-lysine N-methyltransferase EHMT2 (Homo sapiens), Q96KQ7; G9a H3K9 monomethylation, AlphaScreen, 2 h; Potency, µM (series often up to 102 µM), for the others: at the top dose activity, negative = inhibition, hits mostly inhibitors; 350,000 tested, 8.8% active; note: potency is the fitted concentration of half-maximal effect; % is set by controls: 0 for no effect and ±100 for the full control effect; nearly all actives have a fitted effect of over 75% in size
Target sequence (Q96KQ7 913-1193 limits assumed): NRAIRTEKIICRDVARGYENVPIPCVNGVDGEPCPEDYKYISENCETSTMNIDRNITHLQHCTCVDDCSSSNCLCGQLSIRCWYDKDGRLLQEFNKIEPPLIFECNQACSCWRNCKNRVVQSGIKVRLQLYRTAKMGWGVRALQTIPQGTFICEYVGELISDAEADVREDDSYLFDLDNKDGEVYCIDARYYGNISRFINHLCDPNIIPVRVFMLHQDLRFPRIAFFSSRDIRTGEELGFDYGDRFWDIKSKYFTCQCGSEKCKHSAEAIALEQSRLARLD
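G9a (20 nM) was preincubated 15 min with compound, then reacted 2 h at room temperature with 500 nM biotin-H3K9 peptide and 20 µM SAM. Monomethyl-H3K9 detected by AlphaScreen using anti-H3K9me1 antibody.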
BAZ2B inh – qHTS Assay for Inhibitors of BAZ2B; Bromodomain adjacent to zinc finger domain protein 2B (Homo sapiens), Q9UIF8; AlphaScreen BAZ2B-H3K14Ac peptide displacement; Potency, µM (top dose mostly 114 µM), for the others: top-dose activity change, negative = inhibition, usual class: inhibitors; 360,000 tested, 4.4% active; AID 504333, 2011; note: potency is the fitted concentration of half-maximal effect; % is set by controls: 0 for no effect and ±100 for the full control effect; nearly all actives have a fitted effect of over 60% in size
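Inhibition is scored as reduced AlphaScreen emission. The BAZ2B/b-H3(5-23)K14Ac complex (50 nM each) in PBS pH 7.4, 0.01% Tween-20 meets compound (up to 110 uM) for 30 min at RT before bead addition.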
Six1-Eya2 blk – qHTS Assay for Inhibitors of the Six1/Eya2 Interaction. AlphaScreen GST-Six1/His-Eya2 binding, biochemical; stronger effect = lower value. AID 651725, 2012. Homeobox protein SIX1 (Homo sapiens) + Protein phosphatase EYA2 (Homo sapiens), …. activity change, % (concentration not given with the values). 360,000 tested, 0.56% active; in the data active = activity change below about -65%; inconclusive = mostly about -30% to -63%; note: % is set by controls: 0 for no effect and ±100 for the full control effect
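GST-Six1 + His-Eya2 (5X stock: 250/500 nM); Tris pH 8.0, 300 mM NaCl, 0.05% BSA, 0.02% Tween 20; GSH donor/Ni acceptor beads; 1 h 37 °C dark; AlphaScreen readout.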
HP1b binding inh – HTS for Inhibitors of HP1-beta Chromodomain Interactions with Methylated Histone Tails | AlphaScreen HP1-beta / biotin-H3K9me3 peptide binding | Chromobox protein homolog 1 (Homo sapiens), P83916 | AID 540317, 2011 | Potency, µM (highest dose often 114 µM), for inactives: at the top dose activity change, negative = inhibition, most hits filed as inhibitors | 390,000 tested, 0.56% active; note: potency is the fitted concentration of half-maximal effect; nearly all actives have a fitted effect of over 70% in size
Target sequence (P83916 whole entry, looked up): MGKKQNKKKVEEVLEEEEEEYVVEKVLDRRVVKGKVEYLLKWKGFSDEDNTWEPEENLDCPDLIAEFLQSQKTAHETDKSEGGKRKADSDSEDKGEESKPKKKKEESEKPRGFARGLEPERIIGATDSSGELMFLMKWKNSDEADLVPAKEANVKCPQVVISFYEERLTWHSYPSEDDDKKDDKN
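HP1-beta protein (50 nM final) preincubated 30 min at room temperature with biotinylated H3(1-18)K9me3 peptide (50 nM) in PBS pH 7.4, 0.01% Tween-20, then compound added for 30 min. AlphaScreen streptavidin donor/nickel chelate acceptor beads (10 ug/mL final), 30 min dark, luminescence read.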
The depositor's hits bear a star; ? = inconclusive; · = no result given; [ ] = remark or other dose. An excerpt weighted towards active compounds, which were near 10% of everything screened. Unless noted, calls come from the whole dose curve; as a rule, active = well fitted inhibition curve with a large enough effect; inconclusive = small, poorly fitted or top-dose-only effect; inactive = no such curve, though single readings can be large or run the other way.

SMILES | JMJD2A Tudor | CtBP-E1A blk | G9a block | BAZ2B inh | Six1-Eya2 blk | HP1b binding inh
O=C(O)CCC(=O)Nc1ccc(Br)cc1C(=O)c1ccccc1Cl | -5% | 1 | 3% | -7% | 5 | 23%
CCN(c1ccccc1C)S(=O)(=O)c1nnc(NC(=O)c2ccccc2C)s1 | ? | · | 2.5µM* | ? | · | -10%
COc1ccc(C(CNC(=O)c2ccccc2SC)N(C)C)cc1 (stereo not drawn) | -23% | 1 | 7.9µM* | -7% | 9 | 10%
CNC(=S)NNC(=O)COc1cccc(C)c1C | 40µM* | 5 | 7.9µM* | 3% | -2 | 10%
C#CCOCCOCCOCCNc1nc(N2CCN(C(=O)[C@H](CCC(=O)O)n3cc(C(N)CC(C)C)nn3)CC2)nc(N2CCN(C(=O)[C@H](Cc3cc4ccccc4[nH]3)n3cc(C(N)[C@H](C)CC)nn3)CC2)n1 (stereo partly drawn) | 56µM* | -24 | ? | 50µM* | -17 | 16%
Nc1ccc(C(=O)OCC(=O)N2c3ccccc3Sc3ccccc32)cc1[N+](=O)[O-] | ? | -28 | -22%[59 µM] | -38% | -25 | -12%
COC(=O)C1=C(C)NC(=O)NC1c1ccc(OC(=O)c2ccco2)cc1 (stereo not drawn) | -3% | -5 | 11%[12.7 µM] | -7% | -2 | 39%
CC(C)C(O)(C#CCN1CCCC1)c1ccccc1 (stereo not drawn) | -14% | 3 | 25µM* | ? | -3 | 33%
COc1ccc(/C=C/C(=O)NC(=S)Nc2ccc(S(=O)(=O)Nc3nccnc3OC)cc2)cc1 | -12% | ? | ? | -34% | -25 | -12%
O=C(Cc1ccccc1F)Nc1cc(S(=O)(=O)N2CCCC2)ccc1Cl | -5% | -1 | 27%[59 µM] | -6% | -2 | 22%
CC1=CC(C)(C)N2C(=O)C(=O)c3cc(OC(=O)c4ccco4)cc1c32 | 35µM* | -1 | 35µM* | 35µM* | -9 | 32µM*
Oc1ccc(N=Nc2n[nH]c(-c3ccc(Br)cc3)n2)cc1 | -13% | -19 | 24%[59 µM] | -2% | -22 | 7%
CCC(C)Sc1nc2c(c(=O)[nH]c(=O)n2C)n1CCc1ccccc1 (stereo not drawn) | 6% | -2 | -12%[59 µM] | 9% | -8 | 15%
Cc1ccccc1OC(C)C(=O)Nc1ccc(S(=O)(=O)Nc2nccs2)cc1 (stereo not drawn) | -18% | 2 | 50µM* | -24% | -7 | 15%
O=C(Nc1nnc(-c2ccc(F)cc2)o1)c1ccco1 | 79µM* | -28 | 27%[12.7 µM] | 50µM* | -22 | 47%
Cc1ccc(C)c(-n2[nH]c3c4c(ccc3c2=O)C(=O)c2ccccc2C4=O)c1 | ? | -7 | -7%[59 µM] | 45µM* | -3 | 50µM*
CC(C)(C)c1ccc(S(=O)(=O)N2CCN(c3nc(-c4cccs4)nc4ccccc34)CC2)cc1 | -9% | · | · | · | · | 13%
CC(C)c1ccc(NC(=O)CC2Oc3ccccc3NC2=O)cc1 (stereo not drawn) | -9% | · | 8% | -15% | 2 | 53%
N#CC1(c2ccccc2)CCC(NCCc2ccccc2)CC1 (stereo not drawn) | 50µM* | · | 25µM* | 56µM* | 1 | 16%
CCc1cnc2c(c1SC(C(C)=O)C(=O)N(C)C)c(=O)n(C)c(=O)n2C (stereo not drawn) | 28µM* | · | 4.5µM* | -30% | · | ?
O=C(Nc1cccc(S(=O)(=O)N2CCOCC2)c1)c1ccc(Cl)nc1 | -6% | · | · | · | ? | 51%
O=C(O)CN1C(=O)/C(=C\c2ccccc2OCc2ccc(Cl)cc2Cl)SC1=S | 56µM* | -7 | 32µM* | ? | -7 | -13%
Cc1nc2ccc(N=NC3=C(O)CCCC3=O)cc2s1 | ? | -3 | 40µM* | -34%[57.1 µM] | -9 | 30%
COc1ccc(-c2c3c(=O)n(C)c(=O)n(C)c3cn2-c2cccc(N)c2)cc1 | ? | · | 11µM* | ? | · | ?
COc1ccccc1CNc1nc(-c2ccoc2)nc2ccccc12 | · | · | 3%[0.501 µM] | · | · | ·
SMILES | JMJD2A Tudor | CtBP-E1A blk | G9a block | BAZ2B inh | Six1-Eya2 blk | HP1b binding inh
COc1ccc(-n2c(CNC(=O)c3cccs3)n[nH]c2=S)cc1 | 22µM* | 5 | 20µM* | -4% | 1 | 5%
COc1ccc(OC)c(CN2CCN(C(=O)c3ccc(F)cc3)CC2)c1 | 25µM* | -3 | 32µM* | ? | 6 | ?
COc1ccc(C(c2nnnn2Cc2ccccc2)N2CCN(C(=O)c3ccco3)CC2)cc1OC (stereo not drawn) | ? | -2 | -5%[59 µM] | ? | 2 | 38%
O=C(CCS(=O)(=O)c1ccc(Br)cc1)Nc1ccc(F)cc1F | 9% | · | 2%[59 µM] | 10% | · | 33%
CC1CCCC(C)N1CC(O)COCc1ccccc1F (stereo not drawn) | 50µM* | -20 | -8%[2.33 µM] | ? | -2 | ?
O=C(CN1C(=O)c2cccc3cccc1c23)NC1CCCCC1 | -6% | -5 | 2% | -6% | -8 | 10%
CN(C)/C=C(\C#N)C(=O)N/N=C/c1ccccc1 | -14% | 0 | 4% | 19% | -1 | 30%
O=[N+]([O-])c1ccc(S(=O)(=O)Nc2ccc(-c3ccc(N4CCOCC4)nn3)cc2)cc1 | -27% | 10 | 9%[2.33 µM] | -3% | -16 | 12%
O=C(NCC(c1ccco1)S(=O)(=O)c1cccs1)c1ccc(C(F)(F)F)cc1 (stereo not drawn) | -3% | · | 1%[59 µM] | 3% | · | 27%[57 µM]
O=C(/C=C/c1ccc([N+](=O)[O-])cc1)N1CCN(S(=O)(=O)c2cccs2)CC1 | -8% | · | 50µM* | 2% | -5 | 27%
COc1cc(S(=O)(=O)N(Cc2cccnc2)Cc2ccco2)ccc1-n1cnnn1 | 28µM* | 10 | 5.6µM* | 56µM* | -2 | -1%
COC(=O)c1ccccc1NC(=O)c1sc(=S)n(C)c1N | -6%[11.4 µM] | -8 | 7.9µM* | -36% | -8 | ?
COc1cc(C2Nc3ccc4ncccc4c3C3=C2C(=O)CCC3)ccc1O (stereo not drawn) | ? | -7 | 50µM* | -13% | -9 | -1%
C=CCN1C(=O)/C(=C2/Sc3ccccc3N2CC)SC1=S | -8% | 5 | 1% | 9% | -7 | 35%
CCN1C(=O)CC(C(=O)OC)=C1C | 1% | · | -26% | 3% | 5 | 53%
Nc1ccc(C(=O)O)cc1[N+](=O)[O-] | 5% | 2 | -4% | -14% | 1 | 63%
COc1cccc2[nH]c3c(N4CCN(Cc5ccc6c(c5)OCO6)CC4)ncnc3c12 | · | · | 45µM* | 35µM* | · | ·
CC=CCn1c(SCc2ccccc2)nc2c1c(=O)[nH]c(=O)n2C | · | 0 | · | · | -2 | ·
COCCCNC(=O)C1CCC(Cn2c(=O)c3sccc3n(C)c2=O)CC1 (stereo not drawn) | -15% | · | 21%[59 µM] | -8% | · | 107%
COc1ccc(N2CCN(C(=O)CCc3c(C)nc4cc(-c5cccc(F)c5)nn4c3C)CC2)cc1 | -1% | · | -5%[59 µM] | -5% | · | 49%
